In PubChem BioAssay AID1619 (SRMLSC, 2009):
Screen size: about 220,000 compounds; about 830 (0.38%) were called active. These entries were drawn from the full list. Potency and affinity values are given separately. Unmarked numbers belong to inactive results.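 How the source made its calls: active means compound inhibiting the enzyme by more than half at any dose during confirmatory dose-response retesting; inconclusive means strong single-dose inhibitors picked by rank but not retested; inactive means the rest.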

Each molecule was assayed against Leucine aminopeptidase (Plasmodium falciparum (isolate 3D7)) (UniProt Q8IL11) (assay: P. falciparum M17LAP inhibitors, primary screen, biochemical, fluorogenic H-Leu-NHMec substrate, 1536-well (AID 1619;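 further: plate controls were full reaction with DMSO carrier for no effect and no enzyme background for full effect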)). Details: recombinant M17LAP, H-Leu-NHMec fluorogenic kinetic assay; at 30 µM; hits give high values.
Leucine aminopeptidase (Plasmodium falciparum (isolate 3D7)), sequence (Q8IL11 whole entry, looked up): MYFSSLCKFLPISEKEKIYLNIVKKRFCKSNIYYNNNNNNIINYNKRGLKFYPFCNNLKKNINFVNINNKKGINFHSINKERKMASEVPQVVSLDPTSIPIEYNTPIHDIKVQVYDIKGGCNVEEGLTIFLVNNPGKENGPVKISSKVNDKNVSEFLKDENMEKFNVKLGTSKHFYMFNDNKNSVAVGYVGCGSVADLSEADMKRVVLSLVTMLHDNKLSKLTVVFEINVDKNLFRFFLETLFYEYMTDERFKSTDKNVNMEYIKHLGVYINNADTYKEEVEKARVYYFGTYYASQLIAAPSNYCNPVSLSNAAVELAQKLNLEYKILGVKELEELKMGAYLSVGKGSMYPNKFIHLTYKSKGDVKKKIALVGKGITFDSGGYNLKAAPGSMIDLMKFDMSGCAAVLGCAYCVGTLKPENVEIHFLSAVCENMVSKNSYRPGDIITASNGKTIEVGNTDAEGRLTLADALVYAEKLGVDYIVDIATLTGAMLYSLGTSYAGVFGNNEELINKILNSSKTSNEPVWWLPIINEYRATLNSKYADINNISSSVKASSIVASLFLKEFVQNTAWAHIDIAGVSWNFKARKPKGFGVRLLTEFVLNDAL

SMILES | inhibition [%]
O=C(CSc1nnc(CN2CCCCCC2=O)n1-c1ccccn1)NCC(F)(F)F | -5.65
C/C(=C\c1ccccc1)CN1CCC(C(=O)N2CCC(C)CC2)CC1 | 1.41
COCCSc1nnc(NC(=O)c2ccc([N+](=O)[O-])cc2)s1 | -6.15
COCc1nnc(NC(=O)c2cc(C(=O)OC)cc([N+](=O)[O-])c2)s1 | 6.44
CCc1nn(-c2ccccc2)c(N)c1-c1ccc(OC)c(OC)c1 | 1.87
COc1cc(/C=C/c2ccc3cccc([N+](=O)[O-])c3n2)ccc1OCC(=O)O | 20.7
O=[N+]([O-])c1ccc(/C=C/c2ccc3cccc([N+](=O)[O-])c3n2)cc1 | -6.24
COC(=O)c1ccc(/C=C/c2ccc3cccc(OC)c3n2)cc1 | 0.52
CSc1ccc(/C=C/c2ccc3cccc(O)c3n2)cc1 | 14.9
CCCn1nnc(NC(=O)c2ccco2)n1 | -183
CCC(C)n1c(SCC(=O)NC(=O)Nc2ccc3c(c2)OCCO3)nc2ccccc2c1=O (stereo not given) | -1.6
CCOC(=O)c1cn2nc(Oc3ccc(OC)cc3)ccc2n1 | 9.2
CCCCCOC(=O)NC1CCS(=O)(=O)C1 (stereo not given) | -3.96
CCOC(=O)C1(CCSC)NC(c2ccco2)C2C(=O)N(CC)C(=O)C21 (stereo not given) | 5.79
CCC(=O)NCCc1c[nH]c2ccccc12 | -4.01
CC(C)C(=O)NCCc1c[nH]c2ccccc12 | 3.48
CSc1n[nH]c(=O)n1-c1ccc(Cl)cc1 | -4.84
Cc1sc(NC(=O)c2ccc(Cl)s2)c(C(N)=O)c1C | -3.24
O=[N+]([O-])c1ccc(Sc2ccccn2)nc1 | 6.7
O=[N+]([O-])c1ccc(Sc2ccccc2)nc1 | -3.15

SMILES | inhibition [%]
Cc1ccc2oc(=O)c3cnn(CC(=O)NCCc4ccsc4)c3c2c1 | 11.8
CCOC(=O)Cn1nnnc1CN(Cc1ccc(OC)cc1)Cc1cc2cc(CC)ccc2[nH]c1=O | 7.13
CCc1cccc2c(=O)c(C(=O)N3CCCCCC3)c[nH]c12 | 3.21
CCN1CCc2c(OCC(=O)N3CCCc4ccccc43)cccc2C1=O | 0.37
CCc1c(C)sc(NC(=O)C2CCCCC2C(=O)O)c1C(N)=O (stereo not given) | 50.6
CC(C)=C1C2CCC1C(C(=O)Nc1sc(C)c(-c3ccc(C(C)C)cc3)c1C(N)=O)C2C(=O)O (stereo not given) | -4
CCc1ccc(-c2c(C)sc(NC(C)=O)c2C(N)=O)cc1 | 41.9
Cc1sc(NC(=O)C2C3CCC(C3)C2C(=O)O)c(C(N)=O)c1-c1ccc(C(C)(C)C)cc1 (stereo not given) | 39.7
Cc1sc(NC(=O)C2CCCCC2C(=O)O)c(C(N)=O)c1C (stereo not given) | 45
Cc1sc(NC(=O)CCC(=O)O)c(C(N)=O)c1-c1ccccc1 | 18
COC(=O)c1c(NC(=O)/C=C/C(=O)O)sc(C)c1-c1ccc(C(C)C)cc1 | 15.5
Cc1sc(NC(=O)/C=C/C(=O)O)c(C(N)=O)c1-c1ccc(C(C)(C)C)cc1 | 21.9
COc1ccccc1-c1n[nH]c(=S)n1N | -6.79
COC(=O)/C(=C/c1ccccc1)NC(=O)c1ccco1 | 0.48
COC(=O)c1ccc(CN2CCN(Cc3ccc(F)cc3)C(CCO)C2)cc1 (stereo not given) | -9.03
Cc1ccc(NC(=O)C(CC(C)C)NC(=O)C2CCC(C)CC2)nc1 (stereo not given) | -1.65
CC(C)NC(=O)COC(=O)c1ccc(Cl)c(S(=O)(=O)N2CCCC2)c1 | 4.58
Cc1ccc2cc(CCNC(=O)c3ccco3)c(=O)[nH]c2c1C | -13.9
O=C(CCC(=O)NNC(=O)COc1ccccc1)NCc1ccccc1 | -10.8
CC(=O)C1=C(O)C(=O)N(CCCO)C1c1ccccc1 (stereo not given) | 27.1

SMILES | inhibition [%]
O=C(c1ccc(S(=O)(=O)N2CCCCC2)cc1)N(c1ccccn1)C1CCCCC1 | 0.89
O=[N+]([O-])c1ccc(N2CCCC2)cc1NC(c1ccccc1)c1ccccc1 | 8.49
CCOc1ccc(NC(=O)C(=O)N/N=C\c2ccc(CNS(=O)(=O)c3ccccc3)o2)cc1 | 0.49
O=C1CCCC(O)=C1N=Nc1cccc(C(=O)O)c1 | 46.3
O=Cc1cc(N=Nc2ccccc2Cl)ccc1O | 40.2
CCCCCNC(=O)c1ccc2c(=O)[nH]c3c(C(=O)NCC4CCCO4)sc(=S)n3c2c1 (stereo not given) | 53.8
O=C(NC1CCCCC1)c1sc(=S)n2c1[nH]c(=O)c1ccccc12 | 24.2
Cc1ccc(CNC(=O)c2ccc3c(=O)[nH]c4c(C(=O)NCC5CCCO5)sc(=S)n4c3c2)cc1 (stereo not given) | 1.99
O=C(NCc1ccccc1)c1sc(=S)n2c1[nH]c(=O)c1ccccc12 | 27.9
Cc1ccc(Nc2nc(N)nc(CSc3nnc(-c4ccncc4)o3)n2)cc1 | -3.96
O=c1cc(C(Cl)(Cl)Cl)oc2c1ccc1ccccc12 | -3.47
CC(=O)C1=C(O)C(=O)N(c2ccc(S(N)(=O)=O)cc2)C1c1ccc([N+](=O)[O-])cc1 (stereo not given) | 23
Cc1ccc(N2CC(=O)Nc3c(oc4nc(-c5ccccc5)cc(C)c34)C2=O)cc1 | -16.6
CCOC(=O)CSc1[nH]c(=O)cc(C)c1C#N | 17
Cc1cc(=O)[nH]c(SCC(=O)c2ccccc2)c1C#N | 16.9
Cc1cc(=O)[nH]c(SCC(=O)O)c1C#N | 2.48
COC(=O)CSc1[nH]c(=O)cc(C)c1C#N | 0.03
CCOC(=O)NC(=O)C(=CNc1ccccc1OC)C(=O)NC(=O)OCC | 22.1
O=[N+]([O-])c1ccc([C@H](O)[C@H](CO)N=Cc2ccccc2O)cc1 | 3.71
CCNC(=O)CC1C(=O)N(c2ccccc2)C(=O)N1Cc1ccc(OC)cc1 (stereo not given) | -7.36
